# Source: PubChem (The Scripps Research Institute Molecular Screening Center)
# Only some compounds are listed: those with a hit (about 2.7% of all), similar ones and a draw of the others.
# pPAFAH inh: pPAFAH (human) enzyme inhibition | Q13093 | recombinant pPAFAH, FP-rhodamine probe fluorescence polarization | inhibition, % at 3.39 µM | actives 1.5% (n = 330,000);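 active = inhibition above the mean inhibition across the screen plus 3 SD, cut at about 25% in these data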;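 note: inhibitors block binding of the rhodamine activity-based probe so polarization drops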
# Target sequence (Q13093 whole entry, looked up): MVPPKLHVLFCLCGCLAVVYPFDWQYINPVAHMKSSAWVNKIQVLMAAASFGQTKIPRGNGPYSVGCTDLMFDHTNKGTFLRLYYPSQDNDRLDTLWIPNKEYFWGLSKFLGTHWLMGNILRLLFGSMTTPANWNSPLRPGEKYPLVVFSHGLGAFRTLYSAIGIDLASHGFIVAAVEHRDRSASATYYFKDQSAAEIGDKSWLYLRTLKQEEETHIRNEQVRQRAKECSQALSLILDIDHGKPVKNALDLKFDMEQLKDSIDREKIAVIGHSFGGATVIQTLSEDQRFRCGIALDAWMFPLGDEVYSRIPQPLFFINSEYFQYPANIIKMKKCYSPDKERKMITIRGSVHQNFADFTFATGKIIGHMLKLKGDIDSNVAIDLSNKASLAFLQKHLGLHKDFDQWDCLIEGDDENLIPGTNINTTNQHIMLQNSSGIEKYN
# PAFAH1B2 FP inh: inhibitors of human PAFAH1B2. P68402. recombinant PAFAH1B2, FP-rhodamine activity probe, fluorescence polarization. inhibition, % at 3.39 µM. actives 1.2% (n = 340,000);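 active = inhibition above the mean of all tested compounds plus 3 SD, cut at about 24% in these data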
# PAFAH1B3 inh: inhibitors of human PAFAH1B3; Q15102; recombinant PAFAH1B3, FP-rhodamine probe, fluorescence polarization; inhibition, % at 3.39 µM; actives 0.28% (n = 340,000); AID 492972;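 active = inhibition above the screen-wide average of all tested compounds plus 3 SD, cut at about 25% in these data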
# PAFAH2 FP inh: inhibitors of human PAFAH2; actives 0.99% (n = 340,000); AID 492956; recombinant PAFAH2, FP-rhodamine activity probe, fluorescence polarization; Q99487; inhibition, % at 3.39 µM;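 active = inhibition above the mean over all tested compounds plus 3 SD, cut at about 30% in these data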;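 note: inhibitors block probe labeling of enzyme so polarization drops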
# TCR CD3 inh: inhibitors of human TCR-CD3 interaction; AID 651800; inhibition, % at 9.4 µM; TAMRA-labeled TCR probe fluorescence, biochemical; actives 0.37% (n = 360,000); in the data active = inhibition above about 19%;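 note: recombinant mutant TCR 2C K166C tagged with TAMRA read by polarization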
# Numbers stand for hits; i = inactive; nt = no result given; ! = repeats disagree.
SMILES,pPAFAH inh,PAFAH1B2 FP inh,PAFAH1B3 inh,PAFAH2 FP inh,TCR CD3 inh
CC(C)CC(=NNC(=O)c1ccncc1)c1cc(Cl)ccc1O,nt,29.2,i,i,i
O=C(O)c1cccc2cc(-c3ccccc3)oc(=O)c12,i,i,i,i,i
COc1cccc(CNc2ccc(N3CCCCC3)cc2)c1OC,i,i,i,i,i
CCOC(=O)c1cnc2ccc(C)cc2c1N(C)Cc1ccccc1,25,i,i,i,i
CC(C)(C)c1ccc(C(=O)C2CCCN(C(=O)CN3CCCC3=O)C2)cc1 (stereo not given),i,i,i,i,i
c1csc(C2Nc3cccc4cccc(c34)N2)c1,i,i,30,i,i
CCCCc1nnc(NC(=O)c2ccc(OCc3c(C)noc3C)cc2)s1,nt,i,i,i,i
CN(C)c1ccc(NC(=O)CSc2nc3ccccc3c(=O)n2C2CCCCC2)cc1,34,i,i,i,i
COc1ccc(-c2cccc3c2NC(=O)C3=O)cc1OC,i,i,i,i,i
C=CCOc1c(Cl)cc(CNc2ccc(N(C)C)cc2)cc1OC,25,i,i,i,i
COc1ccc(C(=O)O)cc1S(=O)(=O)Nc1ccc(Oc2ccccc2)cc1,27,i,i,i,i
Cc1ccc(C)c(NS(=O)(=O)c2ccc(-c3cnc(C4CC4)o3)cc2)c1,33,i,i,i,i
Cc1cc(OCCn2nc(C(=O)O)c3ccccc3c2=O)ccc1C(C)C,nt,i,i,i,i
CCOC(=O)c1ccc2c(c1)C1C=CCC1C(C(=O)OCC)N2 (stereo not given),28,i,i,i,i
COC(=O)C1=C(Nc2ccccc2NS(=O)(=O)c2ccc(C(F)(F)F)cc2Cl)CSC1,i,28,i,i,i
CCOC(=O)c1cc(C(=O)OCC)c(=O)[nH]c1C,i,i,i,i,i
O=[N+]([O-])c1cc(Br)c(O)c(C=Nc2ccc(N3CCOCC3)cc2)c1,34,i,i,i,49
CC1CCN(S(=O)(=O)c2ccc(NC(=O)[C@@H]3CCCC[C@@H]3C(=O)O)cc2)CC1,i,48,i,i,i
O=C1C(Cc2ccccc2)Nc2ncnc(N3CCc4ccccc4C3)c2N1Cc1ccc(Cl)cc1 (stereo not given),i,i,i,i,nt
O=C(CSc1ccccc1)N/N=C/c1ccccc1O,i,27,i,i,i
Cn1cc(CC(=O)Nc2ccc(Nc3cccnc3)c(Br)c2)c2ccccc21,nt,nt,nt,nt,i
N#CC(=C=[N-])C1=C(C#N)C(c2ccccc2F)C([n+]2ccccc2)C(O)(C2CC2)N1 (stereo not given),30,i,i,i,i
O=C(Cc1ccc(Br)cc1)c1ccc(O)cc1O,i,82,i,i,i
Cc1ccc(Sc2ccc(N)cn2)cc1,i,nt,nt,nt,i
CC1CC(NC(=O)CC#N)CC(C)(C)C1 (stereo not given),i,i,i,i,i
SMILES,pPAFAH inh,PAFAH1B2 FP inh,PAFAH1B3 inh,PAFAH2 FP inh,TCR CD3 inh
COC(=O)[C@]12C[C@H](CC(=O)NCc3ccc(OC)c(OC)c3)C(=O)N(CCC3=CCCCC3)C1=C[C@H](COCc1ccccc1)O[C@@H]2C,nt,nt,nt,nt,i
CCOC(=O)Cc1nnc(NC(=O)CSc2nc3ccccc3[nH]2)s1,i,i,i,i,i
NS(=O)(=O)c1ccc(CCNC(=O)COC(=O)Cc2ccc(Cl)cc2)cc1,nt,nt,nt,nt,i
Cc1cc(C)cc(NCc2ccncc2)c1,i,i,i,i,i
CC(=O)C1=CCC(c2ccc(Cl)cc2)N(S(=O)(=O)c2ccc(C)cc2)C1 (stereo not given),nt,nt,nt,nt,i
CCN=C1NC(c2ccccc2C(F)(F)F)C(C(=O)OC)=C(C)N1Cc1ccc(C(F)(F)F)cc1 (stereo not given),nt,nt,nt,nt,i
O=C(CSc1ccccc1)NC(=O)NCc1ccccc1,i,32,i,i,i
CCCCCCCCN1C(=O)[C@@H](CC(=O)NCc2cccs2)C[C@@]2(C(=O)OC)C1=C[C@H](C(C)(C)C)O[C@@H]2C,nt,nt,nt,nt,i
C1CCCCCC2(CCCCC1)OCC(CN1CCOCC1)O2 (stereo not given),i,26.5,i,i,i
